Compounds with a hit are over-represented: about 7% of the library has one in this group of screens.
GRIN3A LBD mod – modulates the human NR3A ligand-binding domain | hit rate 2.5% among 340,000 | AID 1259313 | Tm shift relative to glycine control, % at 25 µM | NR3A LBD differential scanning fluorimetry, Tm shift; 0% = protein alone, 100% = glycine-bound protein;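 active means melting temperature shift of at least 10% of the positive control shift, at one fixed dose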
ADAM10 inh – inhibits human ADAM10 | O14672 | recombinant ADAM10, EDANS/DABCYL FRET peptide cleavage, 3 h | inhibition, % at 7 µM | hit rate 0.62% among 370,000;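 active means inhibition above a per-campaign cutoff equal to the mean of compounds falling between control-based bounds plus 3 SD, cut at about 20% in these data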
Target sequence (O14672 214-748 limits assumed): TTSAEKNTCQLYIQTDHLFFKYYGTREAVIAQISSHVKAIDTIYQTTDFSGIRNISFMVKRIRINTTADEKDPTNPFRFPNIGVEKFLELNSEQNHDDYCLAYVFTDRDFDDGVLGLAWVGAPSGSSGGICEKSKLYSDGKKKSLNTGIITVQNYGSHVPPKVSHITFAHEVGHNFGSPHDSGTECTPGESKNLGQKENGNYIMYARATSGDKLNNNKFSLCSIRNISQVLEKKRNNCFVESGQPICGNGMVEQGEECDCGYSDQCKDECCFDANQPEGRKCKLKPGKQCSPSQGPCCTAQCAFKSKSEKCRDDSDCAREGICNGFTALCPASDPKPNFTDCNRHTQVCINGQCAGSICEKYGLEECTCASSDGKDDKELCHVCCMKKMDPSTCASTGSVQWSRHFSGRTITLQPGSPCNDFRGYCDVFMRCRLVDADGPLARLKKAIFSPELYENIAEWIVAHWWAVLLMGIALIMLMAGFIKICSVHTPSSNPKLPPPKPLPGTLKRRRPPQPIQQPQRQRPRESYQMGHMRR
rCAG binder – molecules binding r(CAG) RNA repeats. inhibition, % at 3 µM. hit rate 1.3% among 370,000. r(CAG) RNA repeat, TO-PRO-1 dye displacement fluorescence;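 active means inhibition above the plate cutoff, the mean of all test compounds on that plate plus 3 SD, cut at about 35% in these data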;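 further: higher means more dye released from RNA so lower well fluorescence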
ADAM17 inh – ADAM17 inhibition, QFRET primary screen. P78536. recombinant ADAM17, EDANS/DABCYL FRET peptide cleavage. inhibition, % at 6.95 µM. hit rate 0.83% among 370,000;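 active means inhibition above the mean of compounds lying between control limits plus 3 SD, set per campaign, cut at about 8.5% in these data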
AHR activator – human AHR activation; AID 2796; P35869; hit rate 2.5% among 320,000; AHR-responsive luciferase reporter cells, luminescence; activation, % at 5 µM; in the data active means activation above about 47%
KLK7 zymogen act – proKLK7 (human) activation, primary screen. activation, % at 7 µM. hit rate 0.9% among 370,000. purified proKLK7, EDANS-DABCYL substrate fluorescence; 100% is mature enzyme control, 0% vehicle. P49862;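 active means activation above the mean of all tested compounds plus 3 SD, computed per campaign excluding outliers beyond control limits, cut at about 13% in these data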
Of the large screens only hits and unclear results are named; the others gave an inactive call.

Cc1ccc(Nc2nc(N)nc(CN3CCN(c4ccccc4)CC3)n2)cc1Cl	none
CC(C)Nc1nc(Nc2ccc(C(N)=O)cc2)c2sccc2n1	none (no result: GRIN3A LBD mod, AHR activator)
Cc1ccnc(NC(=O)CCC(=O)N(CC(=O)NCc2ccc(F)cc2)CC2CCCO2)c1 (stereo not given)	none
O=C(Nc1ccc(OC(F)(F)F)cc1)Nc1cccnc1	GRIN3A LBD mod 11
CCOC(=O)[C@@]12CN(C(=O)OC(C)(C)C)CC=C1N(Cc1ccc(OC)cc1)C(=O)[C@H]2CC(=O)NCC12CC3CC(CC(C3)C1)C2	none (no result: GRIN3A LBD mod, AHR activator)
Cc1cnc(NC(=O)c2sc(Nc3ccccc3)nc2N)o1	AHR activator 55
Cc1ccc(OCc2ccc(C(=O)NN)o2)cc1C	AHR activator 63
C/C(=N/Nc1cc(-c2ccccc2)nc(-c2ccccc2)n1)c1ccc(O)cc1	GRIN3A LBD mod 34, AHR activator 66
CCCCN(CCCC)S(=O)(=O)c1ccc(NS(=O)(=O)c2ccc(NC(C)=O)cc2)cc1	GRIN3A LBD mod 13 (no result: ADAM10 inh, rCAG binder, ADAM17 inh, KLK7 zymogen act)
Cc1ccc(C(=O)NC(=S)NCc2cccnc2)cc1C	none
Cc1cccc(NC(=O)CSc2nnc(-c3cccnc3)n2Cc2ccco2)c1C	none (no result: GRIN3A LBD mod, AHR activator)
CS(=O)(=O)c1ccc2nc(NC(=O)C3CC3)sc2c1	none
Cc1cc2c(nc1C)CCCN2S(=O)(=O)c1c(C)noc1C	none (no result: GRIN3A LBD mod, AHR activator)
O=C(CCN1C(=O)c2ccccc2C1=O)Nc1ccc(-c2nc3ccccc3s2)cc1	none
CCCCCCCCNC(=S)NCCN1CCCCC1	none (no result: AHR activator)
O=C(O)CSc1ccc(NC(=O)Nc2ccccc2F)cc1	GRIN3A LBD mod 10
COc1cc(/C=N\NC(=O)c2ccc(-c3ccccc3)cc2)cc(OC)c1O	GRIN3A LBD mod 11.8
COc1ccc(-c2cn3cccc(C)c3n2)cc1F	AHR activator 70
O=C(N=Nc1c(O)[nH]c2ccccc12)c1cc(-c2ccc(F)cc2)n[nH]1	GRIN3A LBD mod 19.3
COc1ccc(S(=O)(=O)N(C)CC(=O)NC2CCCCC2)cc1Cl	GRIN3A LBD mod 11
O=C(NCCNc1ccc([N+](=O)[O-])cc1C(F)(F)F)c1ccccc1F	AHR activator 59
COC(=O)CCC[C@H](C)[C@@H](NS(=O)(=O)c1ccc(C)cc1)C(C)(C)C	none (no result: GRIN3A LBD mod, AHR activator)
Cc1cccc(CSC(=N)N)c1	none
O=C(Nc1ccc(S(=O)(=O)NC2=NCCCCC2)cc1)c1cccc(S(=O)(=O)N2CCOCC2)c1	none
Cc1ccc(OCCCC(=O)Nc2ccc(S(=O)(=O)Nc3ccccn3)cc2)cc1	none
Cc1ccc(Nc2nc(-c3ccc(F)cc3)cs2)nc1	none (no result: AHR activator)
CCC(=O)Oc1c(S(=O)(=O)c2ccc(C)cc2)c(C)nn1C(C)(C)C	GRIN3A LBD mod 15.1
CNc1nc(N)c([N+](=O)[O-])c(Nc2cccc(Cl)c2)n1	AHR activator 58
CC(C)(C)C(=O)[C@@H]1[C@@H]2C(=O)N(C3CCCCC3)C(=O)[C@@H]2[C@H]2c3ccccc3C=CN12	AHR activator 93
COc1ccc(OCC(=O)Nc2ccc(S(=O)(=O)Nc3cc(C)on3)cc2)cc1	none
COc1ccc(C(=O)Nc2ccc(NC(=O)c3cccc(F)c3)cn2)cc1	none
COc1ccc(S(=O)(=O)N(C)CC(=O)Nc2ccc(C(F)(F)F)cc2)cc1Cl	none
Cc1ccc(C(=O)Nc2nc(C)c(C(=O)N(C)C)s2)o1	none
CC(=O)Oc1c(Br)cc(N(C(C)=O)S(=O)(=O)c2ccccc2)c2ccccc12	AHR activator 48
O=C(CCc1ccccc1)N[C@H]1[C@H](OC(=O)c2cnccn2)CCC[C@]12C(=O)N(Cc1ccccc1)c1ccccc12	none (no result: GRIN3A LBD mod, AHR activator)
O=C(CN(C(=O)c1csnn1)c1cccc(C(F)(F)F)c1)NCCc1ccccc1	none
COc1cccc(C(=O)/C=C/Nc2ccc(S(=O)(=O)Nc3cccc(C(C)=O)c3)cc2)c1	GRIN3A LBD mod 13
CCOC(=O)c1c(-n2c(C)cc(C=O)c2C)sc2c1CCCC2	none
CC(=O)c1c(C)[nH]c(C(=O)COc2ccc3ccc(=O)oc3c2)c1C	AHR activator 56
C[C@@H]1CN(c2ccc(N3CCN(C(=O)OC(C)(C)C)C[C@H]3C)cc2C#N)CCN1Cc1ccccc1	none (no result: GRIN3A LBD mod, AHR activator)
CC(C)C[C@@H]1COc2cc(Br)ccc2S(=O)(=O)N1Cc1cn(Cc2ccccc2)nn1	none (no result: GRIN3A LBD mod, AHR activator)
Cc1ccc(CNC(=O)c2cnc(-c3ccccn3)nc2C(F)(F)F)cc1	none
Oc1ccccc1CNc1cnc2ccccc2c1	AHR activator 49
Cc1nc(Nc2ccc3c(c2)OCO3)c2oc3ccccc3c2n1	AHR activator 65
O=C(CN1C(=O)NC2(CCCC2)C1=O)N1CCN(S(=O)(=O)c2ccccc2F)CC1	GRIN3A LBD mod 13
O=C(Nc1ccc(N2CCOCC2)cc1)c1ccc(Cl)nc1	AHR activator 73 (no result: ADAM10 inh, rCAG binder, ADAM17 inh, KLK7 zymogen act)
Cc1ccc(Cn2c(=O)c3cccnc3n(CC(=O)Nc3cccc(C(F)(F)F)c3)c2=O)cc1	GRIN3A LBD mod 23
CCOC(=O)/C(=N\Nc1ccc(Cl)cc1)c1csc(Nc2ccccc2)n1	GRIN3A LBD mod 27
O=C(COc1ccc([N+](=O)[O-])cc1)Nc1ccc(NC(=O)c2ccccc2)cc1	GRIN3A LBD mod 13
Cc1cc2cc(CNC(=O)NC3CCCCC3)ccc2[nH]1	AHR activator 57
Oc1ccc2ccccc2c1/C=N/Nc1ccccc1	AHR activator 54.2
C[C@H]1COc2cc(Br)ccc2S(=O)(=O)N1Cc1cn(Cc2ccco2)nn1	none (no result: GRIN3A LBD mod, AHR activator)
COc1ccc(Cl)cc1-n1c(=S)sc2c(=O)[nH]c(SCC(=O)C(C)(C)C)nc21	rCAG binder 84
N#C/C(=C/c1ccc(OC(=O)c2ccc(Br)s2)cc1)c1nc2ccccc2[nH]1	none (no result: AHR activator)
COC(CNC(=O)[C@H](Cc1c[nH]c2ccccc12)NC1(C(=O)NC(c2ccccc2)c2ccccc2)CCCCC1)OC	none (no result: GRIN3A LBD mod, rCAG binder, AHR activator, KLK7 zymogen act)
Cc1c(NC(=O)C2CCN(S(=O)(=O)c3ccc(Cl)cc3)CC2)c(=O)n(-c2ccccc2)n1C	GRIN3A LBD mod 13
CC(C)OC(=O)NCCOC(=O)Nc1ccc(Cl)cc1	GRIN3A LBD mod 25
O=C(c1ccccc1)N1CCN(c2ccc([N+](=O)[O-])cc2-n2cccc2)CC1	none
CC(=O)c1c(C)[nH]c(C(=O)CSc2nc3ccc(C)cc3[nH]2)c1C	AHR activator 69.9
COC(=O)[C@H]1C[C@@]2(Oc3ccc(Br)cc3)c3ccccc3N(C(=O)OC(C)(C)C)[C@H]2N1C(=O)OC(C)(C)C	none (no result: GRIN3A LBD mod, AHR activator)
CC(C)CC1C(=O)N(Cc2cn(CCC3OCCO3)nn2)CCS(=O)(=O)N1Cc1ccc(-c2cccc(CO)c2)cc1 (stereo not given)	none (no result: GRIN3A LBD mod, AHR activator)
O=C(Nc1ccc(OCc2ccccc2)cc1)c1cccs1	GRIN3A LBD mod 25
COc1cc2c(cc1NC(=O)c1cccc([N+](=O)[O-])c1C)oc1ccccc12	GRIN3A LBD mod 20 (no result: ADAM10 inh, rCAG binder, ADAM17 inh, KLK7 zymogen act)
CC(C)c1ccc(C(=O)N2CCCCC2c2cc(C(=O)NCc3cccnc3)no2)cc1 (stereo not given)	none (no result: GRIN3A LBD mod, AHR activator)
COC(=O)[C@]12C[C@H](CC(=O)NCC3CCCCC3)C(=O)N(Cc3ccco3)C1=C[C@H](C(C)C)O[C@@H]2C1CC1	none (no result: GRIN3A LBD mod, AHR activator)
COC(=O)[C@]12C[C@H](CC(=O)NCC3CCCCC3)C(=O)N(CCc3ccc(OC)c(OC)c3)C1=C[C@H](C(C)C)O[C@@H]2C1CC1	none (no result: GRIN3A LBD mod, AHR activator)
COc1cc(/C=C2\SC(=Nc3cccnc3)NC2=O)cc(OC)c1OC	none

Screening data from PubChem BioAssay.
